MEKK2 mut-MEK5: signal of MEK5 binding to mutant human MEKK2 PB1 domain | bead flow cytometry, Alexa488-MEK5 binding to MEKK2 mutant | percent response, % at 10 µM | hit rate 0.35% among 290,000; in the data active means percent response above about 24%, passing the limit was not always enough
NTR1 agonist: agonists of human neurotensin receptor NTR1 | P30989 | NTR1-U2OS beta-arrestin-GFP spot imaging, agonist mode | activation, % at 20 µM | hit rate 0.17% among 330,000;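 active means activation at or above 40% of the spot to cytoplasm intensity ratio, with at least 20 cells analyzed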;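 further: 0% = DMSO without peptide and 100% = 100 nM NTR1 peptide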
MEKK2 WT-MEK5: raises or lowers MEK5 binding to wildtype human MEKK2 PB1 domain. bead flow cytometry, Alexa488-MEK5 binding to MEKK2 WT; actives lie on both sides. hit rate 1.1% among 290,000. AID 1531. binding response (% of control), % at 10 µM; in the data active means binding response below about 67% or above about 130%
ANO1 activ: mouse TMEM16A channel activation, primary screen. Q8BHY3. HEK293 TMEM16A/YFP-H148Q/I152L, iodide quench fluorescence; active compounds read low. B-score at 10 µM. hit rate 0.3% among 340,000;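 active means fluorescence-ratio B-score plate-corrected deviation score at least 3 library SD below zero, with starting fluorescence score within 5 deviations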;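 further: channel opened by trigger with iodide after compound preincubation; score built on the fluorescence ratio of max minus min over baseline; more negative score means more quench and so TMEM16A activation or potentiation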
MEKK3 PB1 HTS: modulators (inhibitors or enhancers) of MEK5 binding to human MEKK3 PB1 domain. Q99759. bead-based flow cytometry, Alexa488-MEK5 binding to MEKK3; actives lie on both sides; 0 = blocked by unlabeled MEK5, 100 = vehicle. binding response (% of control), % at 10 µM. hit rate 1.4% among 290,000;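 active means binding response more than 3 SD above or below the average of its plate-row segment, actives on both sides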;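 further: Alexa488 bead fluorescence after subtracting the streptavidin-only scavenger bead signal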
Target sequence (Q99759 whole entry, looked up, the tested form may be a part): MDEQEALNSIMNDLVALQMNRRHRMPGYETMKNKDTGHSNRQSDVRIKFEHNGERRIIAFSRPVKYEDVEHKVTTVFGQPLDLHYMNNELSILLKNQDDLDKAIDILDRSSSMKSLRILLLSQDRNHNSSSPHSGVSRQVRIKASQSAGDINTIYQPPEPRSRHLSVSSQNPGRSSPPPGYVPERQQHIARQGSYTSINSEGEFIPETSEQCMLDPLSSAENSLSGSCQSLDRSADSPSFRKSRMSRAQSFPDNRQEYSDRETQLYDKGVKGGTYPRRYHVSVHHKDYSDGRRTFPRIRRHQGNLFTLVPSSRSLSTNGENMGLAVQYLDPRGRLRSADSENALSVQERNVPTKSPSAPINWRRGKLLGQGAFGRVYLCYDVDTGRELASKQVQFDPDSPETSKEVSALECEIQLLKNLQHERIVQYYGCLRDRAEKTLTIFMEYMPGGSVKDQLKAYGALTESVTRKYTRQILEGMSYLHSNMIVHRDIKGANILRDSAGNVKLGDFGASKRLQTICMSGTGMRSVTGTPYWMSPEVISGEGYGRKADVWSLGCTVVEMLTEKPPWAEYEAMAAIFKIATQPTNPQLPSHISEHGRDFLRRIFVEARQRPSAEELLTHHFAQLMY
ANO1 block: mouse TMEM16A channel inhibition, primary screen; HEK293 TMEM16A/YFP iodide influx fluorescence, ionomycin; Q8BHY3; hit rate 1.2% among 310,000; AID 588511; normalized B-score (activity score, 25-100; higher = stronger inhibition) at 10 µM;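 active means ratio plate-corrected score three or more library SD toward inhibition, starting fluorescence score within five deviations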;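 further: score derived from kinetic fluorescence span divided by baseline fluorescence per well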
MEKK2wt confirm: raises or lowers MEK5 binding to wildtype human MEKK2, retest; shares compounds with MEKK3 PB1 HTS; bead flow cytometry, Alexa488-MEK5 binding to MEKK2 WT; actives lie on both sides; binding response (% of control), % at 10 µM; hit rate 2.4% among 5,900; in the data active means binding response below about 16% or above about 210%; inactive means in between
MEKK2mut confirm: signal of MEK5 binding to mutant human MEKK2, retest. shares compounds with MEKK3 PB1 HTS. bead flow cytometry, Alexa488-MEK5 binding to MEKK2 mutant. percent response, % at 10 µM. hit rate 2% among 5,900. AID 1893; in the data active means percent response mostly above about 71%, no sharp cut-off; inactive means mostly below about 38%;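 further: higher means compound restores mutant binding toward wildtype level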
MEKK3-MEK5 inh: confirmation of inhibitors of MEK5 binding to human MEKK3; binding response (% of control), % at 10 µM; hit rate 1.8% among 5,900; bead flow cytometry, Alexa488-MEK5 binding to MEKK3; active compounds read low; shares compounds with MEKK3 PB1 HTS;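 active means binding response below 72% of control, or above a set upper limit, though filed actives all read lower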;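 further: 100% = DMSO only wells and 0% = binding blocked by excess unlabeled MEK5; lower values mean stronger disruption of MEK5 binding to MEKK3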
The depositor's hits bear a star; i = inactive; / = no result given; [ ] = dose if it differs, or a comment. Only some compounds are listed: those with a hit (about 3.4% of all), similar ones and a draw of the others.

SMILES	MEKK2 mut-MEK5	NTR1 agonist	MEKK2 WT-MEK5	ANO1 activ	MEKK3 PB1 HTS	ANO1 block	MEKK2wt confirm	MEKK2mut confirm	MEKK3-MEK5 inh
COC(=O)/C=C/CC(C)OS(N)(=O)=O (centres undefined)	7.0	-0.4	152.0*	i	98.0	i	96.0	-7.0	90.0
Cn1nc(C(=O)NCC2CCCO2)c2ccccc2c1=O (centres undefined)	-5.0	1.4	86.0	i	82.0*[inhibitor]	i	103.0	1.0	102.0
NC(=O)CSc1nnc(-c2ccccc2F)n1C1CC1	2.0	0.4	100.0	i	99.0	i	/	/	/
CCN(CC)c1ccc(N=CN2CCOCC2)cc1	2.0	-1.7	91.0	i	91.0	i	/	/	/
CNC(=O)C(=O)Nc1ccc(C)cc1C	-1.0	0.1	99.0	i	99.0	i	/	/	/
NC(=O)NC(=O)COC(=O)c1cccc(NS(=O)(=O)/C=C/c2ccccc2)c1	1.0	0.2	98.0	i	104.0	i	/	/	/
COc1ccccc1CNC(=O)CCNC(=O)Cn1cnc2ccccc2c1=O	-9.0	-2.2	-1.0*[inhibitor]	i	0.0*[inhibitor]	i	99.0	-3.0	99.0
CC1CC(=O)Nc2ccccc2N1C(=O)CN1CCN(c2ccccc2)CC1 (centres undefined)	-4.0	-0.7	-5.0*[inhibitor]	i	94.0	i	99.0	-5.0	99.0
N#Cc1ccc(-c2csc(NC(=O)c3cc(-c4cccs4)nc4ccccc34)n2)cc1	-31.0	2.5	38.0*[inhibitor]	i	63.0*[inhibitor]	i	103.0	10.0	107.0
Cc1ccc2nc(N(CCCN(C)C)C(=O)c3cc(-c4cccs4)nc4ccccc34)sc2c1	73.0*	13.3	228.0*	i	116.0	i	205.0	63.0	109.0
C(=C\c1ccco1)/C1=NN(c2ccccc2)C(c2ccco2)C1 (centres undefined)	2.0	-0.4	78.0	i	129.0*	i	98.0	-3.0	102.0
COc1ccc(NC(=S)NC(NC(=O)c2ccccc2Cl)C(Cl)(Cl)Cl)c([N+](=O)[O-])c1 (centres undefined)	6.0	2.2	106.0	i	108.0	i	/	/	/
Cn1c(=O)c2c(ncn2CC(=O)OCC(=O)Nc2ccc(Cl)cc2Cl)n(C)c1=O	1.0	0.3	108.0	i	106.0	i	/	/	/
CCN(CC)C(=O)c1ccc(COc2ccc(Cl)c(C)c2)o1	9.0	4.0	107.0	i	105.0	i	/	/	/
CC(=O)c1cccc(NC2c3ccccc3C(=O)N2Cc2ccco2)c1 (centres undefined)	30.0	1.6	119.0	i	134.0*	i	93.0	-3.0	93.0
Cc1ccccc1-c1cc(C(=O)NCc2cccc(C(F)(F)F)c2)nn1CC1CC(c2cccc([N+](=O)[O-])c2)=NO1 (centres undefined)	/	1.2	/	i	/	i	/	/	/
CC(C)(C)c1nc(-c2ccccc2)nc2c1OCCC2	/	5.2	/	i	/	i	/	/	/
CCN(CC)CCCNC(=O)c1[nH]c2ccccc2c1Sc1ccc(Cl)cc1	38.0*	5.7	163.0*	i	105.0	i	167.0	46.0	106.0
COc1ccc(CCNC(=O)Cn2cnc3ccccc3c2=O)cc1OC	0.0	1.6	105.0	i	129.0*	i	105.0	-1.0	100.0
Cc1ccccc1OCC(=O)NCc1ccccc1	3.0	1.1	100.0	i	102.0	i	/	/	/
O=C1CC(c2cccc(Cl)c2)c2cc3c(cc2N1)CCC3 (centres undefined)	-27.0	16.6	-2.0*[inhibitor]	i	2.0*[inhibitor]	i	88.0	-6.0	95.0
COc1cc(NC2c3ccccc3C(=O)N2Cc2ccccc2Cl)cc(OC)c1 (centres undefined)	29.0	3.9	116.0	i	135.0*	i	97.0	-1.0	96.0
O=C1CC(N2CCN(S(=O)(=O)c3ccccc3F)CC2)C(=O)N1c1ccc(F)cc1F (centres undefined)	/	-1.4	/	i	/	/	/	/	/
CC(C)(C)OC(=O)N[C@H](Cc1ccccc1)C(=O)N1CCC[C@@H]1C(=O)O	-2.0	0.9	99.0	i	100.0	i	/	/	/
COc1ccc2c3c([nH]c2c1)C(C)N(CCC(=O)NN)CC3 (centres undefined)	16.0	-0.1	140.0*	i	107.0	i	146.0	27.0	107.0
SMILES	MEKK2 mut-MEK5	NTR1 agonist	MEKK2 WT-MEK5	ANO1 activ	MEKK3 PB1 HTS	ANO1 block	MEKK2wt confirm	MEKK2mut confirm	MEKK3-MEK5 inh
COc1ccc(NS(=O)(=O)c2ccc(OC)c(NC(=O)CCC3CCCC3)c2)cc1	0.0	3.7	99.0	i	99.0	i	/	/	/
O=C(CN1C(=O)NC2(CCCCC2)C1=O)Oc1ccc2ccc(=O)oc2c1	/	4.9	/	i	/	/	/	/	/
COc1ccc(NC(=S)N(CCCN2CCC(C)CC2)Cc2cccs2)cc1Cl	13.0	0.5	130.0	i	101.0	i	/	/	/
CC(=O)Nc1ccc(S(=O)(=O)NCCNc2ccccc2[N+](=O)[O-])cc1	0.0	1.3	112.0	i	128.0*	i	106.0	-2.0	106.0
COc1ccc(-c2nsc3c(N4CCCC4)ncnc23)cc1	-15.0	1.5	-2.0*[inhibitor]	i	-1.0*[inhibitor]	i	98.0	-2.0	98.0
O=[N+]([O-])c1cc(CN2CCCC2)ccc1Sc1ccc(Cl)cc1	34.0	-0.4	149.0*	i	109.0	i	122.0	15.0	105.0
CCOC(=O)c1ccc2[nH]c3c(c2c1)CN(C)CC3	24.0*	-1.3	129.0	i	105.0	i	124.0	16.0	100.0
Cc1cc(C)c(NC(=O)c2ccc(CNS(=O)(=O)c3cc(C(F)(F)F)ccc3Cl)cc2)c(C)c1	1.0	4.9	104.0	i	130.0*	i	96.0	0.0	99.0
CCc1cccc2c1NC(=O)C21N2CCCC2C(C(=O)c2ccc3ccccc3c2)C12C(=O)Nc1ccccc12 (centres undefined)	-1.0	22.6	99.0	i	124.0	i	/	/	/
COc1ccc2c(c1)C[C@]1(C)c3ccccc3C(=O)N(Cc3ccccc3)[C@H]21	/	/	/	i	/	/	/	/	/
O=C1CCCC(O)=C1N=Nc1ccc2c(c1)OCO2	1.0	-0.1	108.0	i	146.0*	i	103.0	1.0	100.0
CCOc1cc(N2CCCC2)ccc1[N+](=O)[O-]	2.0	-0.3	107.0	i	133.0*	i	101.0	-6.0	103.0
O=C(C1CCCCN1S(=O)(=O)c1ccccc1[N+](=O)[O-])N1CCCCC1 (centres undefined)	-2.0	0.6	90.0	i	74.0*[inhibitor]	i	99.0	-2.0	103.0

Screening data as filed in PubChem.
